The results in this text go back to PubChem BioAssay (EPA / NIEHS).

The AC50 is the concentration at which the activity in the assay is half-maximal.

For experiment [1], the target named is rat Mineralocorticoid Receptor (MR), Nr3c2 (gene 25672) (UniProt P22199). In words: NVS_NR_rMR: NovaScreen (NVS) Nuclear Receptor Binding Assay for rat Mineralocorticoid Receptor (MR) (AID 2283355). The procedure, abridged: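 Cell-free radioligand binding to MR in adrenalectomized rat brain supernatant, scintillation counted 24 h after dosing. Loss of signal versus DMSO baseline marks displacement. Primary screen in duplicate at 25 uM; actives retested as concentration series.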

Experiment [2] concerns the target Retinoic acid receptor alpha (Homo sapiens) (UniProt P10276). In words: NVS_NR_hRARa_Agonist: NovaScreen (NVS) Nuclear Receptor Binding Assay for human Retinoic Acid Alpha Receptor Agonism (RAR) (AID 2283361). The essentials:
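Cell-free TR-FRET binding read-out with extracted human RARα protein, read 2 h after compound addition. Gain of signal scored against DMSO baseline. Primary screen at a single 25 uM in duplicate; actives then retested in concentration series.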

Experiment [3] concerns the target Nuclear receptor subfamily 1 group I member 2 (Homo sapiens) (UniProt O75469). In words: NVS_NR_hPXR: NovaScreen (NVS) Nuclear Receptor Binding Assay for human Pregnane X Receptor (PXR) (AID 2283365).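 Note: a drop in FRET signal versus DMSO baseline means the compound binds.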 The procedure, abridged:
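Human PXR binding measured by TR-FRET in a cell-free format, 2 h exposure. Single-concentration duplicates at 25 uM preceded concentration-response retests of actives; endpoint fitted positively relative to DMSO, loss of signal indicating binding.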

The target of experiment [4] is guinea pig Sigma Receptor, Non-selective Binding, SIGMAR1 (gene 100135589) (UniProt Q60492). The experiment is described as follows: NVS_OR_gSIGMA_NonSelective: NovaScreen (NVS) Nuclear Receptor Binding Assay for guinea pig Sigma Receptor, Non-selective Binding (AID 2283367). The essentials:
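Guinea pig brain membranes, cell-free radioligand binding; read 1 h after dosing by filter-based scintillation counting. Loss of signal vs DMSO baseline taken as displacement. Primary screen single concentration 25 uM in duplicate; actives retested in concentration series.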

The target in experiment [5] is human Adenosine Transporter (Adot), SLC29A1 (gene 2030) (UniProt Q99808). The experiment is described as follows: NVS_TR_hAdoT: NovaScreen (NVS) Transporter Assay for human Adenosine Transporter (Adot) (AID 2283368). The essentials: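 U937-derived membranes, cell-free radioligand binding, filter scintillation 1 h after dosing. 25 uM duplicate screen; hits (e.g. 30% inhibition) run in concentration-response up to 50 uM; loss of signal versus DMSO.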
Sequence of human Adenosine Transporter (Adot), SLC29A1 (gene 2030) (Q99808 whole entry, looked up): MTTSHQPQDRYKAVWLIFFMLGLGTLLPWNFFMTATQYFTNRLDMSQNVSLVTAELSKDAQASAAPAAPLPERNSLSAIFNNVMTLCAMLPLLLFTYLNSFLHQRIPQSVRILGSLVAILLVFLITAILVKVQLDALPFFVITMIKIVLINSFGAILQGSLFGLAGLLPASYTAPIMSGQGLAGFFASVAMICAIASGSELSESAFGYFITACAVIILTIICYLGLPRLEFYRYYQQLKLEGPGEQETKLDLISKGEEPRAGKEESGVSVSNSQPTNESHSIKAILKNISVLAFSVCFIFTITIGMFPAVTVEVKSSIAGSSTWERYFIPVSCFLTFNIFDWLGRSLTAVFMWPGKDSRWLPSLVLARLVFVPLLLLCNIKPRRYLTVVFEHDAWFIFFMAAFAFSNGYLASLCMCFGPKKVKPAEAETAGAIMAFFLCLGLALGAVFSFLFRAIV

The target in experiment [6] is Retinoic acid receptor alpha (Homo sapiens) (UniProt P10276). In words: NVS_NR_hRAR_Antagonist: NovaScreen (NVS) Nuclear Receptor Binding Assay for human Retinoic Acid Alpha Receptor Antagonism (RAR) (AID 2283358). The procedure, abridged:
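Cell-free TR-FRET binding assay on extracted receptor protein, run in antagonist mode; signal read 2 hours after chemical dosing. Loss of signal was fitted relative to DMSO baseline. Screened at 25 uM in duplicate, actives followed up in concentration series.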

Experiment [7] deals with human Thyroid Receptor Alpha (TRa), THRA (gene 7067) (UniProt P10827). The experiment is described as follows: NVS_NR_hTRa_Antagonist: NovaScreen (NVS) Nuclear Receptor Binding Assay for human Thyroid Receptor Alpha Antagonism (TRa) (AID 2283362).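 Note: activity is loss of signal relative to DMSO baseline.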 The procedure, abridged: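 Actives from a duplicate 25 uM single-point screen were retested in concentration series. The cell-free antagonist-format binding assay was read by AlphaLISA chemiluminescence at 1 h, scored as signal loss relative to DMSO.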
Sequence of human Thyroid Receptor Alpha (TRa), THRA (gene 7067) (P10827 whole entry, looked up): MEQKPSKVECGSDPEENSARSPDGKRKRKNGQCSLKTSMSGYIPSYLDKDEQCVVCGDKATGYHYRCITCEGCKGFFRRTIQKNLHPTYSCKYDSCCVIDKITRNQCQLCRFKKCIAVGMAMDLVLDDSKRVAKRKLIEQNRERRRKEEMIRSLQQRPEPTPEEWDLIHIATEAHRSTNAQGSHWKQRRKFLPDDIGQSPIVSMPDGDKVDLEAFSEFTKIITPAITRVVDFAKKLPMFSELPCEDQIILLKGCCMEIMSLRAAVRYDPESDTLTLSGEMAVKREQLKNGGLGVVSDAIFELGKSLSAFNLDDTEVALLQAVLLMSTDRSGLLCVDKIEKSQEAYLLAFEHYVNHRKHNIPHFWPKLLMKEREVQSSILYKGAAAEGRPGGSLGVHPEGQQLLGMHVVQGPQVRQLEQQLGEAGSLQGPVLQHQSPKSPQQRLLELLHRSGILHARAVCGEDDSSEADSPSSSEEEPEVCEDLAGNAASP

Experiment [8] addresses Glucocorticoid receptor (Homo sapiens) (UniProt P04150). In words: NVS_NR_hGR: NovaScreen (NVS) Nuclear Receptor Binding Assay for human Glucocorticoid Receptor (GR) (AID 2283363).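 For AC50: activity is loss of specific radioligand binding signal relative to DMSO.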 The procedure, abridged:
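Cell-free radioligand binding with extracted receptor protein, read by filter-based scintillation counting 16 hours after dosing. Loss of specific signal versus DMSO baseline was scored. Primary screen ran in duplicate at 25 uM; actives were followed up in concentration series.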

A further experiment concerns the target PGR (gene 5241) (UniProt P06401). In words: NVS_NR_hPR: NovaScreen (NVS) Nuclear Receptor Binding Assay for human Progestron Receptor (PR) (AID 2283360).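 Note: active means loss of bound radioligand signal versus DMSO baseline.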 The procedure, abridged:
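Radioligand competition binding on receptor extracted from T47D cells, read by scintillation counting 18 h after dosing. Loss of signal versus DMSO; primary screen in duplicate at 25 uM, actives followed in concentration series.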

Experiment [9] addresses Peroxisome proliferator-activated receptor gamma (Homo sapiens) (UniProt P37231). In words: NVS_NR_hPPARg: NovaScreen (NVS) Nuclear Receptor Binding Assay for human Peroxisome Proliferator-activated Receptor gamma (PPARg) (AID 2283370). The procedure, abridged:
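Fluorescence polarization readout of ligand binding to extracted human PPARg, measured at 2 h. Duplicate single-point screen at 25 uM, then concentration-series retesting; activity defined as signal loss versus DMSO.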

The subject of experiment [10] is guinea pig Dopamine Transporter (DAT), gene 100714898. In words: NVS_TR_gDAT: NovaScreen (NVS) Transporter Assay for guinea pig Dopamine Transporter (DAT) (AID 2283369).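 Note: active compounds lower bound radioligand signal relative to DMSO.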 The procedure, abridged: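 Radioligand displacement on membranes from guinea pig striatum, 2 h exposure, bound label counted by filtration and scintillation. Tested at 25 uM in duplicate, then actives in concentration series to 50 uM; DMSO as negative control.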

For experiment [11], the target named is rat Androgen Receptor (AR), Ar (gene 24208) (UniProt P15207). In words: NVS_NR_rAR: NovaScreen (NVS) Nuclear Receptor Binding Assay for rat Androgen Receptor (AR) (AID 2283366). The essentials:
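Cell-free radioligand binding on extracts of prostate from testosterone-pretreated rats, read by filter-based scintillation counting 18 h after dosing. Loss of bound signal fitted positively versus DMSO; primary screen in duplicate at 25 uM, actives followed up in concentration series.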

Experiment [12] concerns the target human Peroxisome Proliferator-activated Receptor alpha (PPARa), PPARA (gene 5465) (UniProt Q07869). In words: NVS_NR_hPPARa: NovaScreen (NVS) Nuclear Receptor Binding Assay for human Peroxisome Proliferator-activated Receptor alpha (PPARa) (AID 2283359).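 Note: activity means loss of TR-FRET signal versus DMSO baseline.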 The procedure, abridged: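 Cell-free binding assay with extracted human protein, read by TR-FRET 1 h after chemical dosing. Loss of signal relative to DMSO baseline indicates binding. Primary screen used duplicate single concentration (25 uM); actives followed up in concentration series.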

In experiment [13] the target is human Serotonin Transporter (SERT), SLC6A4 (gene 6532) (UniProt P31645). The experiment is described as follows: NVS_TR_hSERT: NovaScreen (NVS) Transporter Assay for human Serotonin Transporter (SERT) (AID 2283372). The essentials: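 Radioligand binding to native SERT in human platelet membranes, read by filter-based scintillation counting 1 h after dosing. Primary screen in duplicate at 25 uM; actives followed up in concentration series; loss of signal versus DMSO baseline.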
Sequence of human Serotonin Transporter (SERT), SLC6A4 (gene 6532) (P31645 whole entry, looked up): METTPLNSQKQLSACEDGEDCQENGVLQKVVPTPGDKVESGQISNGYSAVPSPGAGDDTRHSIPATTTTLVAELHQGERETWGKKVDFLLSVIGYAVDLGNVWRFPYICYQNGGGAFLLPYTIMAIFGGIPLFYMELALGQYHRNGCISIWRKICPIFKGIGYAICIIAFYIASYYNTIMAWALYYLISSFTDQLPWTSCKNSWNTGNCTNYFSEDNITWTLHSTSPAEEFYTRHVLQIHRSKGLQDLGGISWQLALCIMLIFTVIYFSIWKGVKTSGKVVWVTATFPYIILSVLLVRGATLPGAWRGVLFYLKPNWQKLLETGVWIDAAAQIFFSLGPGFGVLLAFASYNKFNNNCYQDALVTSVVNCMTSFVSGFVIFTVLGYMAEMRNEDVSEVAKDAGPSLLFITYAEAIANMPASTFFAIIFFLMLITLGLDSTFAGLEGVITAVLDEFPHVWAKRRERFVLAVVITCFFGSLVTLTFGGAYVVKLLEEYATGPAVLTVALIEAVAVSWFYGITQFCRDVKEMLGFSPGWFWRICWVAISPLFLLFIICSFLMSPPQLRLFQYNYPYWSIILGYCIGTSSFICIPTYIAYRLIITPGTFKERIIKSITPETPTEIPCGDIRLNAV

Molecules are shown by their SMILES. Inconclusive results are not listed. Some structures have more than one record in an assay (separate samples or runs), and their calls can disagree. Activity calls are given as the source filed them. Rule for the calls: active = hit-call score of the fitted dose curve at least 0.9, where 1 is the maximum; inconclusive = response in the unintended direction; inactive = score below 0.9.

Sequence of Glucocorticoid receptor (Homo sapiens) (P04150 whole entry, looked up): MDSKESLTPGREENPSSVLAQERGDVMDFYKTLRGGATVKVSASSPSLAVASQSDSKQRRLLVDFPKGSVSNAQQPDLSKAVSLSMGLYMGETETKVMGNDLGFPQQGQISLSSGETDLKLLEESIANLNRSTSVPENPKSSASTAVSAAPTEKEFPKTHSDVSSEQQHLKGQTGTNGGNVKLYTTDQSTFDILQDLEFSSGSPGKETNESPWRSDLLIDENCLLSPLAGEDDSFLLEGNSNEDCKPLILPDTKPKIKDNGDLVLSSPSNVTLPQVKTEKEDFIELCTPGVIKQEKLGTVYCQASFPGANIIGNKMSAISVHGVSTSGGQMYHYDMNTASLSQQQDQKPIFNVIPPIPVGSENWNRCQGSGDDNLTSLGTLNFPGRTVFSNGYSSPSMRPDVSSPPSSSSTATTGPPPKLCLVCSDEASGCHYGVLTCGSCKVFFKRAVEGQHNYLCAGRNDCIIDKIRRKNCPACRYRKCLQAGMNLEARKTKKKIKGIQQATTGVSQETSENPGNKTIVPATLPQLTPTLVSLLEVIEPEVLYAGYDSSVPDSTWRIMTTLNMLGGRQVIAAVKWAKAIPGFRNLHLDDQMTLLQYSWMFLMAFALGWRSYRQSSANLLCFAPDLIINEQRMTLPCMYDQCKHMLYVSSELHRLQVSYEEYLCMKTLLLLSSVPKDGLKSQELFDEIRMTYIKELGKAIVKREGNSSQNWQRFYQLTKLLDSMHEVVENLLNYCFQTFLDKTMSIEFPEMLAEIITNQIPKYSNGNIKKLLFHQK
Sequence of Nuclear receptor subfamily 1 group I member 2 (Homo sapiens) (O75469 whole entry, looked up): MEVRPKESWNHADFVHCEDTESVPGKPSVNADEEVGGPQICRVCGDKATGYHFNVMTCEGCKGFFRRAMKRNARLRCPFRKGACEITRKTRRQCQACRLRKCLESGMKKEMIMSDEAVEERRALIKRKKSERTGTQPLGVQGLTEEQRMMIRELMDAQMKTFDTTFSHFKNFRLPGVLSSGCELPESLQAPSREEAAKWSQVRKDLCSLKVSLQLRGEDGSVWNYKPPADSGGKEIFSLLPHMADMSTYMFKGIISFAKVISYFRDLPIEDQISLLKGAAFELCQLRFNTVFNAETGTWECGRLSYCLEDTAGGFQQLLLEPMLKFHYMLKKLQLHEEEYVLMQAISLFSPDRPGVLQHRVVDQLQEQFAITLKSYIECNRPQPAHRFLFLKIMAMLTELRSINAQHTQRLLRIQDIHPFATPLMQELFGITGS
Sequence of Retinoic acid receptor alpha (Homo sapiens) (P10276 whole entry, looked up): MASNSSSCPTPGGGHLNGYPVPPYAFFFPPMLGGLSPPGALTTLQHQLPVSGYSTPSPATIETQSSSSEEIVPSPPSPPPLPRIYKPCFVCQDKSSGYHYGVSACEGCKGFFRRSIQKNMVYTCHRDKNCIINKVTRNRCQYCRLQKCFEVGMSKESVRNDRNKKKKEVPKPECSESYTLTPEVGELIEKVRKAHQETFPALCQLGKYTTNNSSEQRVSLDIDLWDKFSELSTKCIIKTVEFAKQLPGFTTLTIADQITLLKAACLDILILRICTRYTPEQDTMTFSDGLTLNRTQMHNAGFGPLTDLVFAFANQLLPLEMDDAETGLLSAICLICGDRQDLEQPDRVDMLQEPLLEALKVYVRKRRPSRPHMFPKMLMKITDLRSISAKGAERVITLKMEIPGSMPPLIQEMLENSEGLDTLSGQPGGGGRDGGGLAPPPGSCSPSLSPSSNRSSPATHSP
Sequence of PGR (gene 5241) (P06401 whole entry, looked up): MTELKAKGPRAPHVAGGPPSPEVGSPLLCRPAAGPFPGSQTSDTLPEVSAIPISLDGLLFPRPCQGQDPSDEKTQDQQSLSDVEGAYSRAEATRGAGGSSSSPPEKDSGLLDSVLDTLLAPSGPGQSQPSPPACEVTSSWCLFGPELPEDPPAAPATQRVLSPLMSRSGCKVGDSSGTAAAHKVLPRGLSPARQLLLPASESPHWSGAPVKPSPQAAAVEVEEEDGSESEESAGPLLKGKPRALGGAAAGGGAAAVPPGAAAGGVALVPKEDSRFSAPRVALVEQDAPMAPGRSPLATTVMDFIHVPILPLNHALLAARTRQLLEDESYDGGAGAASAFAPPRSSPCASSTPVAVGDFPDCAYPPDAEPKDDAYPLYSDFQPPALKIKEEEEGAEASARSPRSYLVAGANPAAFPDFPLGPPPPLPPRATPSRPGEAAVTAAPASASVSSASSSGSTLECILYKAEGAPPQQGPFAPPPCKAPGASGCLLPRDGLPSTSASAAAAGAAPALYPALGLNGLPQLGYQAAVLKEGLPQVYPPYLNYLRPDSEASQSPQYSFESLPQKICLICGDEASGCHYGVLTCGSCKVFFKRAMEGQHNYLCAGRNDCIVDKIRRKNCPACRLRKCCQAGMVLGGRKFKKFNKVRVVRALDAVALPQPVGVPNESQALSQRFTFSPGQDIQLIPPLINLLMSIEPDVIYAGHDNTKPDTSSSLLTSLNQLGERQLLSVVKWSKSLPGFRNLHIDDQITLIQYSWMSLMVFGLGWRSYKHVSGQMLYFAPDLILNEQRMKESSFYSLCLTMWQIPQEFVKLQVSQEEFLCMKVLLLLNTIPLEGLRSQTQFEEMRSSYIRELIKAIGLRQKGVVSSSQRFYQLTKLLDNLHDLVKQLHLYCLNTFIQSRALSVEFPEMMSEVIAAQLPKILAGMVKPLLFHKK
Sequence of Peroxisome proliferator-activated receptor gamma (Homo sapiens) (P37231 whole entry, looked up): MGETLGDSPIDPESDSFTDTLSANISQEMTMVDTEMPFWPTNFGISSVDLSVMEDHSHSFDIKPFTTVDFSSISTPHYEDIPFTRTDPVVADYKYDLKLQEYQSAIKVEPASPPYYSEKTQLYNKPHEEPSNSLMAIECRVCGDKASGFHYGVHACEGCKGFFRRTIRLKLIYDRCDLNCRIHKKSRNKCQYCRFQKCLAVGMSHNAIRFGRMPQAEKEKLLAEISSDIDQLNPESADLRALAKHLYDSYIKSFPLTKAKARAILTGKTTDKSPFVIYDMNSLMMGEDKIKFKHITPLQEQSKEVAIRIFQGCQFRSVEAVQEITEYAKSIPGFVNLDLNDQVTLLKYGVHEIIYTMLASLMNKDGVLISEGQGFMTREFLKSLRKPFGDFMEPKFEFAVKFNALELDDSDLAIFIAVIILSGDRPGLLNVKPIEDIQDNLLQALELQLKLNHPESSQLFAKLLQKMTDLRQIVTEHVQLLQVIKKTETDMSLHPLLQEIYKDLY
Sequence of guinea pig Sigma Receptor, Non-selective Binding, SIGMAR1 (gene 100135589) (Q60492 whole entry, looked up): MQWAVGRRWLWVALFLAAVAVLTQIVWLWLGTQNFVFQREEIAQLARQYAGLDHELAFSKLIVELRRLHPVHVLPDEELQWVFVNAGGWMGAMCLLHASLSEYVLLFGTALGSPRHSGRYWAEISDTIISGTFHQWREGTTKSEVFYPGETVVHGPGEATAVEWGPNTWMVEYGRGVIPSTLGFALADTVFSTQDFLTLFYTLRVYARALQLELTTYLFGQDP

Take `CCOP(=S)(OCC)Oc1ccc([N+](=O)[O-])cc1`: the call in experiment [1] was inactive.

For the compound `CCOC(=O)COc1cc(-c2nn(C)c(OC(F)F)c2Cl)c(F)cc1Cl`, the outcome in experiment [2] was inactive.

Consider `O=[N+]([O-])c1cc(C(F)(F)F)c(Cl)c([N+](=O)[O-])c1Nc1ncc(C(F)(F)F)cc1Cl`, for which the result in experiment [2] was inactive.

For the compound `CC[C@H](C)[C@H]1O[C@]2(C=C[C@@H]1C)C[C@@H]1C[C@@H](C/C=C(\C)[C@@H](O[C@H]3C[C@H](OC)[C@@H](O[C@H]4C[C@H](OC)[C@@H](NC)[C@H](C)O4)[C@H](C)O3)[C@@H](C)/C=C/C=C3\CO[C@@H]4[C@H](O)C(C)=C[C@@H](C(=O)O1)[C@]34O)O2`, in [3], the AC50 was 6.81 µM (active).

Consider `CCC(=O)Nc1ccc(Cl)c(Cl)c1`, for which the half-maximal activity concentration (AC50) in experiment [4] is 9.51 µM (active).

Consider `COc1ccc(C(=CC(=O)N2CCOCC2)c2ccc(Cl)cc2)cc1OC`, for which, in [5], the concentration at half-maximal activity (AC50) was 9.48 µM (active).

On to `CC(C)=CC1C(C(=O)OCN2C(=O)C3=C(CCCC3)C2=O)C1(C)C` (stereo not given), for which the AC50 in experiment [5] was 25 µM (active).

For the compound `S=C1NCCN1`, the result in experiment [6], in [7] and in experiment [4] was inactive.

As to `C#CC(C)(C)NC(=O)c1cc(Cl)cc(Cl)c1`, the outcome in experiment [6] and in [8] was inactive. In addition, in experiment [4], the AC50 was 1.94 µM (active).

For `CNC(=O)ON=C(C)SC`, the outcome (with PGR (gene 5241); in experiment [8]) was inactive.

Take `CCOP(=O)(OCC)Oc1cc(C)nc(C(C)C)n1`: the result (with PGR (gene 5241); in experiment [7]; in experiment [9]) was inactive.

`CC(C)[C@H](C(=O)O[C@H](C#N)c1cccc(Oc2ccccc2)c1)c1ccc(Cl)cc1`: the compound was classed as inactive in experiment [9].

With `CCOP(=S)(OCC)OC(Cl)C(Cl)(Cl)Cl` (stereo not given), the outcome in experiment [9] was inactive.

In the case of `COP(=O)(NC(C)=O)SC` (stereo not given), the half-maximal activity concentration (AC50) in [8] was 1.66 µM (active). The call in [9] was inactive.

For `CC1(C(=O)Nc2ccc(O)c(Cl)c2Cl)CCCCC1`, the result in the experiment with PGR (gene 5241) was inactive. The half-maximal activity concentration (AC50) in experiment [10] was 3.33 µM (active).

As for `CCOC(=O)CC(SP(=O)(OC)OC)C(=O)OCC` (stereo not given), the compound was classed as inactive (in experiment [6]; with PGR (gene 5241); in experiment [7]; in experiment [4]; in experiment [9]).

In the case of `CSc1nnc(C(C)(C)C)c(=O)n1N`, the result in experiment [6] was inactive.

In the case of `CCCCN(CC)c1c([N+](=O)[O-])cc(C(F)(F)F)cc1[N+](=O)[O-]`, the compound was called inactive (in experiment [6]; in the experiment with PGR (gene 5241); in experiment [7]; in [8]; in [9]).

As to `CC(C1CC1)C(O)(Cn1cncn1)c1ccc(Cl)cc1` (stereo not given), the call (in experiment [6]; with PGR (gene 5241); in experiment [7]; in experiment [3]) was inactive.

For the compound `CC(C)N(C(=O)SCC(Cl)=C(Cl)Cl)C(C)C`, the outcome in [6], in experiment [7], in experiment [8] and in experiment [3] was inactive.

Consider `CCCSP(=O)(OCC)SCCC`, for which the result (with PGR (gene 5241); in [8]; in experiment [11]; in experiment [9]) was inactive.

Consider `CCCSP(=O)(OCC)Oc1ccc(Br)cc1Cl` (stereo not given), for which, in the experiment with PGR (gene 5241), the AC50 is 25 µM (active).

On to `CCc1cnc(C2=NC(C)(C(C)C)C(=O)N2)c(C(=O)O)c1` (stereo not given), for which the AC50 in [7] is 17.7 µM (active).

Consider `O=C(O)c1cc(Oc2ccc(C(F)(F)F)cc2Cl)ccc1[N+](=O)[O-]`, for which the half-maximal activity concentration (AC50) in experiment [9] was 9.58 µM (active).

Consider `CN(C)[C@@H]1C(=O)C(C(N)=O)=C(O)[C@@]2(O)C(=O)C3=C(O)c4c(O)cccc4[C@@](C)(O)[C@H]3[C@H](O)[C@@H]12`, for which the concentration at half-maximal activity (AC50) was 14.1 µM (active) in experiment [12], 2.08 µM (active) in experiment [3] and 20.2 µM (active) in experiment [9]. Further, the compound was classed as inactive in [7], in experiment [3] and in [9].

For `C[Si](Cn1cncn1)(c1ccc(F)cc1)c1ccc(F)cc1`, the call with PGR (gene 5241) was inactive.

As for `C#CCC1=C(C)C(OC(=O)C2C(C=C(C)C)C2(C)C)CC1=O` (stereo not given), the concentration at half-maximal activity (AC50) in experiment [10] is 9.21 µM (active).

Turning to `CCCOCC(=Nc1ccc(Cl)cc1C(F)(F)F)n1ccnc1`, the outcome (in the experiment with PGR (gene 5241); in [10]; in [13]) was inactive. Besides, the AC50 is 7.9 µM (active) in [8], 7.82 µM (active) in experiment [4], 25 µM (active) in experiment [5] and 17.6 µM (active) in experiment [9].

Turning to `CCOP(=S)(OCC)Oc1cc(C)nc(C(C)C)n1`, the call (with PGR (gene 5241); in experiment [8]) was inactive.

As to `FC(F)C(F)(F)OCC(Cn1cncn1)c1ccc(Cl)cc1Cl` (stereo not given), the AC50 is 8.87 µM (active) in [8] and 16.5 µM (active) in experiment [4].

Regarding `CCC(CC)Nc1c([N+](=O)[O-])cc(C)c(C)c1[N+](=O)[O-]`, the compound was classed as inactive (with PGR (gene 5241); in experiment [7]; in experiment [8]; in experiment [9]).

As to `CCc1cccc(C)c1N(C(=O)CCl)C(C)COC` (stereo not given), the compound was called inactive in experiment [6], in [4] and in [9].

As to `CCOP(=S)(OCC)Oc1ccc2c(C)c(Cl)c(=O)oc2c1`, in the experiment with PGR (gene 5241), the concentration at half-maximal activity (AC50) was 1.13 µM (active).

Turning to `C[N+]1(C)CCCCC1`, the call in experiment [13] was inactive.

On to `CCOP(=S)(OCC)SCCSCC`, for which the compound was classed as inactive in experiment [6], in experiment [8] and in experiment [9].

Regarding `CNc1cnn(-c2cccc(C(F)(F)F)c2)c(=O)c1Cl`, the call (in experiment [6]; with PGR (gene 5241); in experiment [8]; in [9]) was inactive.
